Measurements from PubChem BioAssay (NCATS).
Inconclusive results are not listed. Where a call stands in place of a potency, no number is given. The source made the active and inactive calls. Calls come from the whole dose curve; as a rule, active = well fitted cell-killing curve with a large enough effect; inconclusive = small, poorly fitted or top-dose-only effect; inactive = no such curve, though single readings can be large or run the other way.

Assay: qHTS of pediatric cancer cell lines to identify multiple opportunities for drug repurposing: Primary screen for Rh30 cells (AID 1347107); note: nearly all actives have a fitted effect of over 75% in size
Conditions: Rh30 rhabdomyosarcoma viability, CellTiter-Glo luminescence, 48 h; series mostly up to 46 µM
Outline: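 Viability after 48 h compound treatment at 37C, 500-1,000 cells/well, read as ATP luminescence with CellTiter-Glo. Primary screens used 11-point (MIPE, 0.78 nM-46 µM) or 8-point (NPC, 0.59 nM-46 µM) final concentrations; follow-up screens used 11-point dilutions.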

SMILES	outcome
Nc1ncnc2c1ncn2[C@@H]1O[C@H](CO)[C@@H](O)[C@H]1O	inactive
NC(=O)NC(=O)Cc1ccccc1	inactive
Nc1cc(=O)[nH]c(N)n1	inactive
CCCCOC(=O)c1ccc(O)cc1	inactive
Nc1nc2c(ncn2CCC(CO)CO)c(=O)[nH]1	inactive
CCCCCCCCCCCCCCCCCCOCC(O)CO (stereo not drawn)	inactive
CO/N=C(\C(=O)N[C@@H]1C(=O)N2C(C(=O)O)=C(CSc3nc(=O)c(O)nn3C)CS[C@H]12)c1csc(N)n1	inactive
O=C(O)c1ccccc1-c1ccc(C(F)(F)F)cc1	inactive
CCOC(=O)[C@H](CCc1ccccc1)N[C@@H](C)C(=O)N1C(=O)N(C)C[C@H]1C(=O)O	inactive
O=S(=O)(O)c1cc(I)c(O)c2ncccc12	inactive
CC(=O)Nc1ccc(/C=N/NC(N)=S)cc1	inactive
NCCNCCNCCN	inactive
CC(O)CN(CCN(CC(C)O)CC(C)O)CC(C)O (stereo not drawn)	inactive
CCCOC(=O)c1ccccc1	inactive
CN(C)CCCO[C@@H]1[C@H]2OC(C)(C)O[C@H]2O[C@@H]1C(O)CO (stereo partly drawn)	inactive
CCCCCCCCCCCCOS(=O)(=O)O	inactive
O=C(O)Cc1sc(-c2ccccc2)nc1-c1ccc(Cl)cc1	inactive
CC(=O)OCC(=O)[C@@]1(O)CC[C@H]2[C@@H]3CCC4=CC(=O)CC[C@]4(C)[C@H]3C(=O)C[C@@]21C	inactive
CCN(CC)CCNC(C(=O)OCCC(C)C)c1ccccc1 (stereo not drawn)	inactive
CN1CCOC(c2ccccc2)c2ccccc2C1 (stereo not drawn)	inactive

SMILES	outcome
CCC(=O)c1ccc(O)cc1	inactive
Cn1cc[nH]c1=S	inactive
C[C@@H]1CCN(C(=O)[C@H](CCCN=C(N)N)NS(=O)(=O)c2cccc3c2NC[C@H](C)C3)[C@@H](C(=O)O)C1	inactive
NS(=O)(=O)c1cc2c(cc1C(F)(F)F)NC(Cc1ccccc1)NS2(=O)=O (stereo not drawn)	inactive
CCCCN1CCCC[C@H]1C(=O)Nc1c(C)cccc1C	inactive
NCC(=O)CCC(=O)O	inactive
Cc1cc(O)cc2c1O[C@](C)(CCC[C@H](C)CCC[C@H](C)CCCC(C)C)CC2	inactive
O=S(=O)(O)NC1CCCCC1	inactive
O=C1NS(=O)(=O)c2ccccc21	inactive
Cn1c(=O)c2c(ncn2CC2OCCO2)n(C)c1=O	inactive
OC[C@H]1O[C@@H](O[C@@H]2[C@@H](CO)O[C@](O)(CO)[C@H]2O)[C@H](O)[C@@H](O)[C@H]1O	inactive
O=C1OC(OC(=O)c2cccnc2Nc2cccc(C(F)(F)F)c2)c2ccccc21 (stereo not drawn)	inactive
CC1(C)[C@@H]2CC[C@@]1(C)C(=O)C2	inactive
COc1cc(C)c(Cc2cnc(N)nc2N)cc1OC	inactive
c1ccc2c(CC3=NCCN3)cccc2c1	inactive
NC(=O)NNc1ccccc1	inactive
C[C@]12CC[C@@H]3c4ccc(O)cc4CC[C@H]3[C@@H]1CC[C@@H]2OC(=O)CCC1CCCC1	inactive
C[C@@H]1CN(c2c(F)c(F)c3c(=O)c(C(=O)O)cn(C4CC4)c3c2F)C[C@H](C)N1	inactive
NC(=O)N/N=C/c1ccc([N+](=O)[O-])o1	inactive

Assay: qHTS of pediatric cancer cell lines to identify multiple opportunities for drug repurposing: Primary screen for Rh41 cells (AID 1347108);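 note: luminescence drop marks cytotoxic hits; nearly all actives have a fitted effect of over 70% in size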
Conditions: Rh41 rhabdomyosarcoma viability, CellTiter-Glo luminescence, 48 h; series mostly up to 46 µM
Outline: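 Viability was measured as metabolically active cells after 48 hours of treatment, read by CellTiter-Glo luminescence. Compounds were tested at multiple final concentrations, giving concentration-response curves.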

SMILES	Potency
Nc1ncnc2c1ncn2[C@@H]1O[C@H](CO)[C@@H](O)[C@H]1O	inactive
NC(=O)NC(=O)Cc1ccccc1	inactive
Nc1cc(=O)[nH]c(N)n1	inactive
CCCCOC(=O)c1ccc(O)cc1	inactive
Nc1nc2c(ncn2CCC(CO)CO)c(=O)[nH]1	inactive
CCCCCCCCCCCCCCCCCCOCC(O)CO (stereo not drawn)	inactive
CO/N=C(\C(=O)N[C@@H]1C(=O)N2C(C(=O)O)=C(CSc3nc(=O)c(O)nn3C)CS[C@H]12)c1csc(N)n1	inactive
O=C(O)c1ccccc1-c1ccc(C(F)(F)F)cc1	inactive
CCOC(=O)[C@H](CCc1ccccc1)N[C@@H](C)C(=O)N1C(=O)N(C)C[C@H]1C(=O)O	inactive
O=S(=O)(O)c1cc(I)c(O)c2ncccc12	inactive
CC(=O)Nc1ccc(/C=N/NC(N)=S)cc1	inactive
NCCNCCNCCN	inactive
CC(O)CN(CCN(CC(C)O)CC(C)O)CC(C)O (stereo not drawn)	inactive
CCCOC(=O)c1ccccc1	inactive
CN(C)CCCO[C@@H]1[C@H]2OC(C)(C)O[C@H]2O[C@@H]1C(O)CO (stereo partly drawn)	inactive
CCCCCCCCCCCCOS(=O)(=O)O	inactive
O=C(O)Cc1sc(-c2ccccc2)nc1-c1ccc(Cl)cc1	inactive
CC(=O)OCC(=O)[C@@]1(O)CC[C@H]2[C@@H]3CCC4=CC(=O)CC[C@]4(C)[C@H]3C(=O)C[C@@]21C	inactive
CCN(CC)CCNC(C(=O)OCCC(C)C)c1ccccc1 (stereo not drawn)	inactive
CN1CCOC(c2ccccc2)c2ccccc2C1 (stereo not drawn)	inactive

SMILES	Potency
CCC(=O)c1ccc(O)cc1	inactive
Cn1cc[nH]c1=S	inactive
C[C@@H]1CCN(C(=O)[C@H](CCCN=C(N)N)NS(=O)(=O)c2cccc3c2NC[C@H](C)C3)[C@@H](C(=O)O)C1	inactive
NS(=O)(=O)c1cc2c(cc1C(F)(F)F)NC(Cc1ccccc1)NS2(=O)=O (stereo not drawn)	inactive
CCCCN1CCCC[C@H]1C(=O)Nc1c(C)cccc1C	inactive
NCC(=O)CCC(=O)O	inactive
Cc1cc(O)cc2c1O[C@](C)(CCC[C@H](C)CCC[C@H](C)CCCC(C)C)CC2	inactive
O=S(=O)(O)NC1CCCCC1	inactive
O=C1NS(=O)(=O)c2ccccc21	inactive
Cn1c(=O)c2c(ncn2CC2OCCO2)n(C)c1=O	inactive
OC[C@H]1O[C@@H](O[C@@H]2[C@@H](CO)O[C@](O)(CO)[C@H]2O)[C@H](O)[C@@H](O)[C@H]1O	inactive
O=C1OC(OC(=O)c2cccnc2Nc2cccc(C(F)(F)F)c2)c2ccccc21 (stereo not drawn)	inactive
CC1(C)[C@@H]2CC[C@@]1(C)C(=O)C2	inactive
COc1cc(C)c(Cc2cnc(N)nc2N)cc1OC	inactive
c1ccc2c(CC3=NCCN3)cccc2c1	inactive
NC(=O)NNc1ccccc1	inactive
C[C@]12CC[C@@H]3c4ccc(O)cc4CC[C@H]3[C@@H]1CC[C@@H]2OC(=O)CCC1CCCC1	inactive
C[C@@H]1CN(c2c(F)c(F)c3c(=O)c(C(=O)O)cn(C4CC4)c3c2F)C[C@H](C)N1	inactive
NC(=O)N/N=C/c1ccc([N+](=O)[O-])o1	inactive
